According to the supplement of paper PMC3334620:
Over roughly 33,000 sequences, “E-score (-0.5 to 0.5)” has its median near -0.036; the highest 2% begin near 0.37. What follows is part of a selection rich in the highest values, with near analogues and random picks from the rest.

Molecular target: T1, Yer064c (UniProt P40041)
T1 sequence: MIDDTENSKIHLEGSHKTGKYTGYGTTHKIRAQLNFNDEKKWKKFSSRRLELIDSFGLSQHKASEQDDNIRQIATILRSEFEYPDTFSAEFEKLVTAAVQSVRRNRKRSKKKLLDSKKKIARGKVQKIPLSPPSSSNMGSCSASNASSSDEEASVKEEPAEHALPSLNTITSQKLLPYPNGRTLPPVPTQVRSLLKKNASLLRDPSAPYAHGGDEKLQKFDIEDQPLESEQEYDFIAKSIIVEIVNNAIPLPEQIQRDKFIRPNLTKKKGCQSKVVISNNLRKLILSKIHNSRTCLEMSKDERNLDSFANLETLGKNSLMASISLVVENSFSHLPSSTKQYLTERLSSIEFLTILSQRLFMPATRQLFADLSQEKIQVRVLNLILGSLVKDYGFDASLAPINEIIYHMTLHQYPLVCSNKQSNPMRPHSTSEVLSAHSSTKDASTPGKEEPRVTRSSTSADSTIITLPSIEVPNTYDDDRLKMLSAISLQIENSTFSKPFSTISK
Experiment: PBM E-score (8-mer binding enrichment) (E-score (-0.5 to 0.5)); higher = stronger / more preferred TF binding
Details: protein concentration: 200 nM; construct: GST-full length
Procedure: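 Universal 'all 10-mer' protein binding microarrays (Agilent AMADID 015681) probed with GST-tagged S. cerevisiae TFs (full-length or DBD) made by in vitro transcription/translation (PURExpress), about 100-200 nM. Bound TF was detected with fluorescent anti-GST. Each ungapped 8-mer (which stands for itself and its reverse complement) is scored by the PBM enrichment score (E-score), a modified Wilcoxon-Mann-Whitney statistic from -0.5 to +0.5, computed with the Universal PBM Analysis Suite. Scale: above 0.35 generally sequence-specific binding.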

Row | Sequence | PBM E-score
1 | AGACGACC | -0.0204
2 | CCATATGA | 0.0961
3 | AAAAACCC | -0.204
4 | AGATTGAT | 0.0609
5 | AGATGACC | 0.136
6 | AGAGTCTC | 0.332
7 | AGTCATAT | 0.484
8 | GACGAAGC | -0.0864
9 | AGTCAGCG | 0.453
10 | CGAGATTC | 0.0578
11 | ACAACGGT | -0.116
12 | AAACTGAG | 0.144
13 | GGTCGTCA | 0.00372
14 | TACCGCCA | -0.125
15 | ACGCATAC | -0.135
16 | TACGGCGA | -0.108
17 | CCATAAAG | -0.178
18 | ACAGTCGG | 0.181
19 | ACTCAACT | 0.337
20 | CTGCCTAC | -0.0918
21 | AGTAAACC | -0.0239
22 | CGAATCCC | -0.125
23 | AAACATTG | -0.0364
24 | ACTTAGTG | 0.198
25 | CTTGAGGC | -0.146

Row | Sequence | PBM E-score
26 | ACGAACGT | -0.129
27 | ATGATTAA | 0.472
28 | ACAACATC | -0.143
29 | TATACTCA | 0.317
30 | ACCCCAAT | -0.114
31 | CATGAATG | 0.197
32 | AACCACCT | 0.0325
33 | GAGCACGC | -0.163
34 | ATAATCAA | 0.269
35 | AGTCACAT | 0.469
36 | AAGCACCG | -0.164
37 | CAGTCATA | 0.448
38 | CGGCTACA | -0.00254
39 | CTACTGAG | 0.157
40 | CCATCATC | -0.01
41 | ATCCGGAC | -0.228
42 | AATCATTA | 0.397
43 | AGAGAACA | -0.0209
44 | AGAGAGTC | 0.409
45 | AGTCGTTG | 0.326
46 | ATATTGGC | -0.228
47 | TGTTGAAA | 0.0239
48 | TACTAGCA | 0.0217
49 | ATGACCGA | -0.0163
50 | GGAGTTAC | -0.0565

Row | Sequence | PBM E-score
51 | GGTAATTA | 0.0662
52 | ATCAGGAA | 0.00077
53 | TCGTCGCA | -0.0159
54 | TCTCACCA | -0.117
55 | AGTCACGC | 0.469
56 | AAACTAAA | 0.0515
57 | GGGTCACA | 0.00589
58 | GAGAATCA | 0.392
59 | GTCGACTA | 0.335
60 | AACTGGTA | -0.259
61 | AAAAGGAT | -0.0899
62 | ATCGTCAC | -0.00908
63 | ATTCTTCC | -0.102
64 | ACGAGCGA | -0.0924
65 | AATGAGTC | 0.485
66 | CGTGATAA | 0.0558
67 | ACTCACGG | 0.376
68 | ACGAGAAT | -0.125
69 | CGCTACGC | -0.323
70 | ATGACTGG | 0.409
71 | AGGATTCG | -0.0455
72 | ACTCAACG | 0.288
73 | CGTGATGA | 0.104
74 | AATGCACA | -0.0113
75 | ATGACTAG | 0.48

Row | Sequence | PBM E-score
76 | ATAGAGAC | 0.0997
77 | GTCTATCA | 0.0174
78 | TGCGTAAA | 0.026
79 | TATTCCAA | -0.0766
80 | AGACTAAT | 0.389
81 | GAAGTTAC | 0.0811
82 | GGGACTCA | 0.405
83 | GGTGATAA | -0.111
84 | ACAATTAA | 0.144
85 | GCGAGTAA | 0.206
86 | CCGACTTA | 0.263
87 | AATTGACC | -0.0998
88 | CATCTCGG | 0.181
89 | CTCGATTA | 0.186
90 | ACGCGACT | 0.376
91 | AAGCACTG | 0.0399
92 | GATTCAGC | 0.258
93 | AGAATCAC | 0.374
94 | CCTCATGC | -0.144
95 | CTGCGGTC | -0.245
96 | CGAAGTCA | 0.437
97 | ACCAGTCC | -0.0297
98 | AGGATTCC | 0.0611
99 | ATCATGAA | 0.266
100 | GCAGTCAA | 0.281

Row | Sequence | PBM E-score
101 | CATCCACC | -0.0348
102 | CGATTAGA | 0.0752
103 | ACTCAGCG | 0.269
104 | TACGTCAA | -0.153
105 | CTAGTCCC | -0.135
106 | CATCATAC | 0.215
107 | GTCCTCAA | 0.159
108 | AATCACGC | 0.391
109 | CATCACCC | -0.0525
110 | CGATGAAA | 0.0671
111 | CTAGCACA | -0.147
112 | ATGGCTTC | 0.156
113 | CGAGTCCA | 0.0419
114 | AGAGACTC | 0.386
115 | AGAGTCAC | 0.485
116 | CCCGCATA | -0.019
117 | GTCATGAC | 0.432
118 | CAAGAGTG | -0.108
119 | GGTCAGAC | 0.0361
120 | TCTAGTCA | 0.447
121 | CCGTCATC | -0.098
122 | GAGTCAAA | 0.461
123 | CAGACTGC | 0.0507
124 | TAAGTCAA | 0.344
125 | AATCAAAT | 0.23

Row | Sequence | PBM E-score
126 | AGCGCTGA | 0.0781
127 | ACTAAGTA | 0.235
128 | AAGACTAG | 0.338
129 | GTAGCGAA | -0.0282
130 | GATTCACA | 0.375
131 | GAAGACTA | 0.444
132 | CGTCGTCA | -0.142
133 | GAGAACGA | -0.0613
134 | ATCCGAAT | 0.0995
135 | AGTTAGCC | 0.127
136 | CAAGACTG | 0.175
137 | AACTATGA | 0.237
138 | CACCTAGG | 0.0188
139 | AGGTGACG | -0.188
140 | CACTGTGG | -0.177
141 | TAGAGAGA | 0.0957
142 | AGGACTGC | 0.13
143 | CGTCACTC | -0.0803
144 | CCCAGCTA | -0.0347
145 | AAAGTGAG | 0.188
146 | CACTTAGA | 0.0684
147 | AAATCACG | 0.264
148 | CATTCTAC | -0.179
149 | AGTAATCC | 0.0831
150 | CATCTGTA | -0.0129

Row | Sequence | PBM E-score
151 | GAGATTCA | 0.238
152 | AAGTTCTG | 0.0281
153 | ACCAGCGC | -0.221
154 | ACTCAGAG | 0.302
155 | AGTGATTC | 0.405
156 | AGAGTCGG | 0.326
157 | ATTCATGG | 0.224
158 | CGTCACTA | 0.0406
159 | AATCAACT | 0.314
160 | CAGTCATG | 0.458
161 | CGTCTTCC | -0.0994
162 | AAGATTCA | 0.37
163 | TCGGATCA | -0.0516
164 | AGATCTAA | -0.0235
165 | CATCGCAC | -0.211
166 | GACCGAAC | -0.059
167 | ACGACTCA | 0.477
168 | AAGAAACG | -0.028
169 | ATCTTCCG | -0.0471
170 | CAGAAGTC | 0.293
171 | GGAGTCCC | 0.189
172 | GGACTAAA | 0.331
173 | TGCGGACA | -0.121
